The target of assay [1] is Cytochrome P450 3A4 (Homo sapiens) (UniProt P08684). As to the kind of experiment: qHTS Assay for Activators of Cytochrome P450 3A4 (AID 885). Further: nearly all actives have a fitted effect of over 65% in size. In outline: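 20nM CYP3A4 + 25uM Luciferin-PPXE (=KM), 200mM KPO4; cpd 10 min RT; NADPH regen, 60 min RT; stop w/ detection buffer, 20 min; luminescence. Normalized to 57 uM ketoconazole.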
(Quantitative high-throughput screening tests each substance at several concentrations.)

A short description of assay [2]: S16 Schwann cell PMP22 intronic element firefly luciferase assay (AID 624032). Further: nearly all actives have a fitted effect of over 30% in size. In outline: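 Rat S16 Schwann cells stably carrying a PMP22 intronic element-driven Fluc reporter were seeded overnight, then exposed to compounds for 24 h at 37 °C. Luminescence was normalized to PTC124 (positive control) and DMSO (0% activity).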
Assay [3] is described as follows: S16 Schwann cell PMP22 intronic element beta-lactamase assay (AID 624044; calls by dose curve; further: nearly all actives have a fitted effect of over 15% in size). In outline:
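Rat S16 Schwann cells with beta-Lac driven by a PMP22 intronic element, compound-treated 24 h at 37 °C. LiveBLAzer FRET B/G read: 460 nm normalized to potassium clavulanate vs DMSO; 535 nm FRET as viability; concentration-effect curves classified.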

The subject of a further assay is W2. As to the kind of experiment: qHTS profiling for inhibitors of Plasmodium falciparum proliferation (AID 504749). Further: nearly all actives have a fitted effect of over 60% in size. Further: potency means the concentration at half of the fitted maximal effect. The settings on record: P. falciparum in erythrocytes, SYBR Green DNA, 72 h; series mostly up to 12.8 µM. In outline: (§1)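 Parasite proliferation within erythrocytes, 72 h exposure. Endpoint: SYBR Green I fluorescence after overnight lysis at room temperature. Controls: 0.29 uM artemisinin, DMSO.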

For a further assay, the system named is 7G8. Described as above. Conditions: P. falciparum in erythrocytes, SYBR Green DNA, 72 h; series mostly up to 12.8 µM. In outline: as §1
For the next assay, the system named is CP215. The description is as above. The settings on record: P. falciparum in erythrocytes, SYBR Green DNA, 72 h; series mostly up to 12.8 µM. In outline: as §1
For another assay, the system named is CP237. The assay is described as above. The settings on record: P. falciparum in erythrocytes, SYBR Green DNA, 72 h; series mostly up to 12.8 µM. In outline:
as §1

In another assay the test system is CP266. The description is as above. The settings on record: P. falciparum in erythrocytes, SYBR Green DNA, 72 h; series mostly up to 12.8 µM. In outline: as §1
Another assay has as its system CP269. Described as above. The settings on record: P. falciparum in erythrocytes, SYBR Green DNA, 72 h; series mostly up to 12.8 µM. In outline: as §1
A further assay concerns CP297. The assay is described as above. Conditions: P. falciparum in erythrocytes, SYBR Green DNA, 72 h; series mostly up to 12.8 µM. In outline:
as §1

Another assay concerns CP315. Described as above. The settings on record: P. falciparum in erythrocytes, SYBR Green DNA, 72 h; series mostly up to 12.8 µM. In outline: as §1
The subject of the next assay is DIV17. The assay is described as above. The settings on record: P. falciparum in erythrocytes, SYBR Green DNA, 72 h; series mostly up to 12.8 µM. In outline:
as §1

The test system of another assay is GB4. Described as above. Conditions: P. falciparum in erythrocytes, SYBR Green DNA, 72 h; series mostly up to 12.8 µM. In outline: as §1
The next assay concerns P94_40. The description is as above. Conditions: P. falciparum in erythrocytes, SYBR Green DNA, 72 h; series mostly up to 12.8 µM. In outline: as §1
In a further assay the test system is PC26. The description is as above. The settings on record: P. falciparum in erythrocytes, SYBR Green DNA, 72 h; series mostly up to 12.8 µM. In outline:
as §1

Assay [4] deals with Cytochrome P450 2C9 (Homo sapiens) (UniProt P11712). As to the kind of experiment: qHTS Assay for Inhibitors and Substrates of Cytochrome P450 2C9 (AID 883). Further: nearly all actives have a fitted effect of over 60% in size. Further: potency means the concentration at half of the fitted maximal effect. In outline:
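Human CYP2C9 (10nM) hydroxylated Luciferin-H (100uM, at its KM) to luciferin in 25mM KPO4. Compound was preincubated 10 min at 37C, then NADPH regeneration started a 60 min reaction at 37C. Luminescence was read after detection reagent, normalized to 57uM sulphaphenazole.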

The subject of another assay is CP335. Description: qHTS profiling for inhibitors of Plasmodium falciparum proliferation (AID 504749). Further: nearly all actives have a fitted effect of over 60% in size. Further: potency means the concentration at half of the fitted maximal effect. The settings on record: P. falciparum in erythrocytes, SYBR Green DNA, 72 h; series mostly up to 12.8 µM. In outline: as §1
The target of assay [5] is Cytochrome P450 3A4 (Homo sapiens) (UniProt P08684). As to the kind of experiment: qHTS Assay for Inhibitors and Substrates of Cytochrome P450 3A4 (AID 884). Further: potency means the concentration at half of the fitted maximal effect; nearly all actives have a fitted effect of over 50% in size. In outline: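 20 nM human CYP3A4 with 25 uM Luciferin-PPXE (at KM) in 200 mM KPO4, preincubated 10 min with compound; NADPH regeneration started a 60 min RT reaction. Luciferin detected by luminescence, normalized to 57 uM ketoconazole as full inhibition.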

Assay [6] in a line: Confirmation and Secondary Assay for Modulators of Hemoglobin Beta Chain Splicing at IVS2 654 locus (AID 910).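 Further: per-well total GFP intensity by laser scanning cytometry after 2-day treatment.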 In outline:
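HeLa cells stably carrying EGFP interrupted by mutant beta-globin IVS2-654 intron (CMV-driven) were treated with compound for 2 days at 37C; corrected splicing was scored as total peak GFP intensity per well (488 nm excitation, 500-520 nm emission).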

Records with an inconclusive call do not appear. Calls of active or inactive are those of the source. Unless noted, the call rests on the fitted dose curve; in most records, active means well fitted curve in the direction sought with a large enough effect; inconclusive means small, poorly fitted or top-dose-only effect, or another doubt; inactive means no such curve, though single readings can be large; an effect the other way counts as inactive or inconclusive.

Sequence of Cytochrome P450 2C9 (Homo sapiens) (P11712 whole entry, looked up): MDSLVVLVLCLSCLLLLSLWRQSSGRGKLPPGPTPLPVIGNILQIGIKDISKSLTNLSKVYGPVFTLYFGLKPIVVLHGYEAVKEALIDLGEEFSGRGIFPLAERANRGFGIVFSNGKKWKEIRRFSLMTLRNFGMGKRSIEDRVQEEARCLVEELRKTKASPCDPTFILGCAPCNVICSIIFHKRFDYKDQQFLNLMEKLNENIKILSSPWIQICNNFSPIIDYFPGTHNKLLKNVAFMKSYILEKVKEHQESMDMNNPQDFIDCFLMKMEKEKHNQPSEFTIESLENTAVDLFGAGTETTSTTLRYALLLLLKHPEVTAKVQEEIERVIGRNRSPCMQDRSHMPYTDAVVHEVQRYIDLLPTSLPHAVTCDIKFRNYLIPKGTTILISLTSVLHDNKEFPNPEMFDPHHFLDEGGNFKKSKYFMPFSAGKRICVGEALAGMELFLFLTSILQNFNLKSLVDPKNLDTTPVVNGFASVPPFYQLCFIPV
Sequence of Cytochrome P450 3A4 (Homo sapiens) (P08684 whole entry, looked up): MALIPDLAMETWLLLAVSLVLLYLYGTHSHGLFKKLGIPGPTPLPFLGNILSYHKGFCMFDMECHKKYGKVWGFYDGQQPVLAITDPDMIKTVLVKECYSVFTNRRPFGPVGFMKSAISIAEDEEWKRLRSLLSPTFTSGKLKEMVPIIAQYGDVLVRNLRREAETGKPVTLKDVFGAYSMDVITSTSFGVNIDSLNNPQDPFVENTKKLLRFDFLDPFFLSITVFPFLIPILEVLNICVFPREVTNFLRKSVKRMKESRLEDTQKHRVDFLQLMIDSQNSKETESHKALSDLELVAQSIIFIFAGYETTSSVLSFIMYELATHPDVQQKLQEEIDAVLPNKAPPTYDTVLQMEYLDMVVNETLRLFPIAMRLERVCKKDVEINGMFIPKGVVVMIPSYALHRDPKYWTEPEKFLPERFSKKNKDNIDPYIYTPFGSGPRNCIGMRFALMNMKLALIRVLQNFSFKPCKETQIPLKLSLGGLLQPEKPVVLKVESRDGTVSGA

On to `CO[C@H]1[C@H](O[C@H]2O[C@@H](C)[C@@H](O[C@@H]3C[C@](C)(O)[C@H](OC(=O)CC(C)C)[C@H](C)O3)[C@@H](N(C)C)[C@@H]2O)[C@@H](CC=O)C[C@@H](C)[C@@H](O)/C=C\C=C/C[C@@H](C)OC(=O)C[C@H]1OC(C)=O`, for which the Potency result in assay [1], in [2] and in [3] was “inactive” each time. Moreover, the Potency with W2 was 1610 nM (active).
Turning to `C[C@H](Oc1ccccc1)C(=O)N[C@@H]1C(=O)N2[C@@H]1SC(C)(C)[C@@H]2C(=O)O`, the Potency entry (in [2]; in assay [3]; with 7G8; in the assay with CP215; in the assay with CP237; in the assay on CP266) was “inactive” in each case. The Potency result in the assay with CP269, in the assay on CP297, in the assay on CP315, in the assay with DIV17, in the assay on GB4 and with P94_40 was “inactive” throughout. In addition, the Potency entry with PC26 and in the assay with W2 was “inactive” each time.
As for `C=CCSC[C@@H]1Nc2cc(Cl)c(S(N)(=O)=O)cc2S(=O)(=O)N1`, the Potency result in assay [4] is “inactive”.
For `COc1ccc2c3c([nH]c2c1)[C@@H]1C[C@@H]2[C@@H](C[C@H](O)[C@H](OC)[C@H]2C(=O)O)CN1CC3`, the Potency entry in [4] was “inactive”.
On to `NC(=O)N[C@H]1NC(=O)NC1=O`, for which the Potency result (in [2]; in assay [3]; in the assay on 7G8; in the assay with CP215; with CP237; with CP266) was “inactive” in each case. For the same compound, the Potency entry with CP269, in the assay with CP297, in the assay on CP315, in the assay on CP335, with DIV17 and in the assay on P94_40 was “inactive” throughout. In addition, the Potency entry in the assay with PC26 and in the assay on W2 was “inactive” each time.
Take `C=CCN1C(=CCO)[C@H]2C[C@H]3[C@@H]1CC[C@@]31c3ccccc3N3C=C4[C@@H]5N(/C=C/2[C@H]31)c1ccccc1[C@]51CC[C@H]2[C@H]1C[C@@H]4/C(=C/CO)N2CC=C`: the Potency entry (in [2]; in assay [3]; with 7G8; in the assay with CP215; in the assay on CP237; with CP266) was “inactive” throughout. For the same compound, the Potency result with CP269, with CP297, with CP315, in the assay with DIV17, with GB4 and with P94_40 was “inactive” each time. Further, the Potency result in the assay on PC26 and in the assay with W2 was “inactive” throughout.
As for `CN(C)c1ccc(-c2nccc(NCc3ccccc3)n2)cc1`, in assay [5], the Potency was 7940 nM (active). For the same compound, the Potency result in assay [1] and in [6] was “inactive” in each case.
For the compound `CC(=O)[C@@H]1CC[C@@H]2[C@@H]3C[C@H](C)C4=CC(=O)CC[C@@]4(C)[C@H]3[C@H](O)C[C@]21C`, the Potency in assay [4] is 398 nM (active). For the same compound, the Potency result (in [1]; in assay [3]; in the assay with CP215; in the assay with CP237; in the assay with CP266; with CP269) was “inactive” throughout. Besides, the Potency entry in the assay with CP315, in the assay with CP335, in the assay with DIV17, in the assay on GB4 and in the assay on PC26 was “inactive” throughout.
`C[C@@]12CC[C@H]3[C@@H](CCC4=CC(=O)CC[C@]43C)[C@H]1CC[C@H]2C(=O)CO`: the Potency entry (in [2]; in assay [3]; in the assay with 7G8; in the assay on CP215; in the assay on CP237; in the assay with CP266) was “inactive” in each case. Besides, the Potency result in the assay with CP269, with CP297, in the assay with CP315, in the assay with CP335, in the assay with DIV17 and in the assay on GB4 was “inactive” throughout. For the same compound, the Potency entry in the assay on PC26 and in the assay with W2 was “inactive” throughout.

Values taken from PubChem BioAssay (NCATS).
